Outcome and AC50 data for 40 compounds are collected here from PubChem BioAssay (EPA / NIEHS).

The source made the active and inactive calls. The calls were made as follows: active = hit-call score of the fitted dose curve at least 0.9, where 1 is the maximum; inactive = score below 0.9.

Sequence of Hypoxia-inducible factor 1-alpha (Homo sapiens) (Q16665 whole entry, looked up): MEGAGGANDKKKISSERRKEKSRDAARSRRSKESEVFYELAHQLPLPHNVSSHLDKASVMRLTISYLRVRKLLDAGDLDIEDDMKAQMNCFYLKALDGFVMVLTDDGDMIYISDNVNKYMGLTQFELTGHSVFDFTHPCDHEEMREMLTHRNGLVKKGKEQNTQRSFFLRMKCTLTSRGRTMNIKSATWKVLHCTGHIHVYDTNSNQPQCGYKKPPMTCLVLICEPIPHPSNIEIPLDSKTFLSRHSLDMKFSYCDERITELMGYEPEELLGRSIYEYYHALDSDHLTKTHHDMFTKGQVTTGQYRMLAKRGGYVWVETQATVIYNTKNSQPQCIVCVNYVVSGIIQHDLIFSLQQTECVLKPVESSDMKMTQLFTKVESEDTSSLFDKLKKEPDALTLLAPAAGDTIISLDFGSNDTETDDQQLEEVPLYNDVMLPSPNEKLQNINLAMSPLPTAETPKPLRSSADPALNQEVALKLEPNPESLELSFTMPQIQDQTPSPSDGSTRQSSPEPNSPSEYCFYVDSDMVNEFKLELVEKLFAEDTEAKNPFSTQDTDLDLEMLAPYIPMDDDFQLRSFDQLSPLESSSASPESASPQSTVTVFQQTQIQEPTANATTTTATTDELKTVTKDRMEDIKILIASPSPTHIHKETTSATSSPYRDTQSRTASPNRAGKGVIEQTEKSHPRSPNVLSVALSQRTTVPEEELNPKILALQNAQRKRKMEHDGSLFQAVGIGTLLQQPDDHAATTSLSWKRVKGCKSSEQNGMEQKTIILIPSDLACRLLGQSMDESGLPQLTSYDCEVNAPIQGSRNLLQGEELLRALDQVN

This test deals with Hypoxia-inducible factor 1-alpha (Homo sapiens) (UniProt Q16665). Kind of test: ATG_HIF1a_CIS: Attagene CIS-FACTORIAL HepG2 Assay for human Hypoxia Inducible Factor 1 (HIF1A) (AID 2282951). To be noted: HepG2 Attagene cis-factorial HIF1a reporter transcription; actives raise or lower the signal. How it is done:
ATG_CIS is a cell-based, multiplexed-readout assay that uses HepG2, a human liver cell line, with measurements taken at 24 hours after chemical dosing in a 24-well plate.ATG_HIF1a_CIS is one of 52 assay component(s) measured or calculated from the ATG_CIS assay. It is designed to make measurements of mRNA induction, a form of inducible reporter, as detected with fluorescence intensity signals by Reverse transcription polymerase chain reaction (RT-PCR) and Capillary electrophoresis technology.Data from the assay component ATG_HIF1a_CIS was analyzed into 1 assay endpoint. This assay endpoint, ATG_HIF1a_CIS, was analyzed with bidirectional fitting relative to DMSO as the negative control and baseline of activity. Using a type of inducible reporter, measures of mRNA for gain or loss-of-signal activity can be used to understand the reporter gene at the transcription factor-level as they relate to the gene HIF1A. Furthermore, this assay endpoint can be referred to as a primary readout, because this assay has produced multiple assay endpoints where this one serves a reporter gene function. To generalize the intended target to other relatable targets, this assay endpoint is annotated to the dna binding intended target family, where the subfamily is basic helix-loop-helix protein.
Human liver HepG2 cells are transiently transfected with multiple reporter transcription units (MRTUs) in 6-well plates using FuGene 6 reagent (Roche; 3 ml FuGene/1 mg DNA). The MRTU constructs are regulated by a cis-regulating element (promoter). […] A major difference between the CIS and TRANS system is that in CIS activities of endogenous TFs are measured, whereas the TRANS assay evaluates changes in activities of exogenous, chimeric NR-Gal4 proteins. […] At the end of 24 hour incubation, total RNA was isolated using TriZol reagent (Invitrogen). The isolated RNA is then reverse-transcribed using oligo(dT) primer and Mo-MLV reverse transcriptase (Invitrogen) with DNAse I (Ambion) treatment for 30 min. The one-tenth of the produced cDNA was amplified by PCR using Taq DNA polymerase (Invitrogen) and two reporter sequence-specific primers. The PCR products were fluorescently labeled by primer extension with 6-arboxyfluorescein (6-FAM) 5'-labeled reporter sequence-specific primer (2 min at 95 C, 20 s at 68 C and 10 min at 72 C) and these products were digested with 5U of HpaI (New England Biolabs) for 2h at 37 C. The fragments were purified using Qiaquick PCR columns (Qiagen), analyzed on an ABI 3130xL genetic analyzer (Applied Biosystems) with peak positions identified by using a set of X-rhodamine (ROX)-labeled MapMarker1000 molecular weight standards (BioVentures). The raw capillary electrophoresis data was processed using Attagraph software (Attagene).
As for `COP(=O)(O)OC`, the outcome was inactive.

A word on the AC50: it is the midpoint of the concentration-response curve, whichever way the signal moves. For the compound `CO/N=C(/C(=O)OC)c1ccccc1COc1ccccc1C`, the AC50 was 100 µM (active).

On to `C=CC(=O)OCC(CC)(COC(=O)C=C)COC(=O)C=C`, for which the compound was called inactive. Take `CCC(C)(C)c1ccc(O)cc1`: the AC50 was 33.4 µM (active). Regarding `c1ccc2c(c1)Nc1ccccc1S2`, the outcome was inactive.

As to `CCCCc1ccccc1`, the concentration at half-maximal activity (AC50) was 59.2 µM (active). Turning to `CSC(C)(C)C=NO`, the compound was classed as inactive. For the compound `O=[N+]([O-])c1ccc(Cl)c(Cl)c1`, the outcome was inactive.

For `OCC(F)(F)OC(F)(F)C(F)(F)OC(F)(F)C(F)(F)OC(F)(F)CO`, the outcome was inactive. As to `OCC(F)(F)OC(F)(F)C(F)(F)OC(F)(F)C(F)(F)OC(F)(F)F`, the call was inactive.

As for `O=c1ssc(Cl)c1Cl`, the outcome was inactive. `Cc1cc(C)c(C(=O)P(=O)(c2ccccc2)c2ccccc2)c(C)c1`: the compound was classed as inactive. As for `CCOC(=O)c1ccccc1C(=O)OCC`, the call was inactive.

`c1cc2c3c(cccc3c1)CC2`: the call was inactive. On the same count and under the same terms, with `CCCCCCCc1ccc(O)cc1` the entry was “inactive”; with `Clc1ccc(Oc2ccccc2)cc1`, “inactive”; with `CCOP(=S)(OCC)SCSCC`, “inactive”.

On to `Cn1[nH]nnc1=S`, for which the half-maximal activity concentration (AC50) is 27 µM (active). For the compound `Cc1cccc(N)c1`, the compound was classed as inactive.

Take `Nc1ccc(Sc2ccc(N)cc2)cc1`: the half-maximal activity concentration (AC50) was 45.3 µM (active). In the case of `c1nc[nH]n1`, the outcome was inactive. For `O=C(O)C(Cl)Cl`, the outcome was inactive. For the compound `CCOC(=O)c1ccccc1N`, the outcome was inactive. With `C=C(C)C(=O)OCC1CO1` (stereo not given), the call was inactive. On the same count and under the same terms, with `FC(F)(F)c1ccc(Cl)cc1` the entry was “inactive”; with `CC(O)C#N` (stereo not given), “inactive”. For the compound `O=C(CBr)OCc1ccccc1`, the result was inactive.

As for `CC(O)C(F)(F)C(F)(F)F` (stereo not given), the result was inactive. For `CCOP(=S)(OCC)SCS(=O)(=O)CC`, the call was inactive. Turning to `CC(C)(C)N(NC(=O)c1ccc(Cl)cc1)C(=O)c1ccccc1`, the outcome was inactive. On the same count and under the same terms, the result for `O=P(Oc1ccccc1)(Oc1ccccc1)Oc1ccccc1` reads “inactive”; that for `OCC1CO1` (stereo not given), “inactive”; that for `OCC(F)(F)OC(F)(F)C(F)(F)OC(F)(F)CO`, “inactive”. Same read-out and setting: with `O=C(O)C(F)(F)OC(F)(F)C(F)(F)OC(F)(F)C(=O)O` the entry was “inactive”; with `CCOS(=O)(=O)OCC`, “inactive”.

Consider `COC(N)=O`, for which the AC50 is 100 µM (active).

Turning to `CCCCOCCOP(=O)(OCCOCCCC)OCCOCCCC`, the outcome was inactive.

For the compound `O=P(OCC(Br)CBr)(OCC(Br)CBr)OCC(Br)CBr` (stereo not given), the half-maximal activity concentration (AC50) is 16.3 µM (active). Turning to `CC(=O)CCc1ccc2c(c1)OCO2`, the result was inactive. As for `O=C(O)C(F)(OC(F)(F)C(F)(F)C(F)(F)F)C(F)(F)F` (stereo not given), the compound was called inactive.
